From PubChem
Shown are actives, neighbours in structure and some others; about 3.8% of the full set was active somewhere.
HepG2 viability: kills HepG2 cells in TGF-b inhibitor counter-screen; Potency, µM (doses to about 46.1 µM), without a hit: at the highest dose activity change, negative = cytotoxicity, most hits filed as cytotoxic; AID 588856; HepG2 CAGA-GFP viability, ATP luminescence, 18 h; 410,000 compounds, 0.76% hits
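HepG2 CAGA-GFP cells (1000/well, DMEM with 1% FBS) received compound, then TGF-beta at 500 pg/mL final, and were incubated 18 hours at 37 degrees C. Viability was read by CellTiter-Glo luminescence. Media-only wells were set as complete cell-killing and DMSO as no toxicity.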
ATXN viability: viability counter-screen for ATXN expression inhibitors | S2 cells (HEK-293 line with an ATXN2-luciferase reporter) viability, CellTiter-Fluor protease fluorescence, 24 h | Potency, µM (highest dose often 56.7 µM), usual class: cytotoxic | 400,000 compounds, 0.49% hits | AID 651635; also: nearly all actives have a fitted effect of over 40% in size
HT1080 IDH1KD tx: kills HT-1080 cells with IDH1 knockdown. AID 686971. 360,000 compounds, 2% hits. Potency, µM (top dose mostly 46.1 µM), without a hit: top-dose activity, negative = toxicity, most hits filed as cytotoxic. HT-1080 IDH1 knockdown viability, ATP luminescence, 48 h;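 also: 0% = DMSO wells and -100% = cell-free medium wells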
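After a 2 h attachment period, IDH1KD HT-1080 cells took pin-transferred compound for 48 h at 37 °C; ATP-based luminescence after 10 min room-temperature reagent incubation reported viability.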
ATXN2 expr inh: inhibitors of ATXN2 expression. HEK-293 ATXN2-luciferase reporter, luminescence, 24 h. Potency, µM (series often up to 57 µM), inactives show at the highest dose activity change, negative = inhibition, actives largely listed as inhibitors. 360,000 compounds, 0.72% hits. AID 1745845; also: % is scaled to controls: 0 for no effect and ±100 for the full control effect; nearly all actives have a fitted effect of over 55% in size
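qHTS (up to 57 uM final) was run with 24 h compound exposure of reporter cells at 37 °C. Each well was multiplexed: SteadyGlo luminescence measured ATXN2-luciferase expression after a fluorogenic Gly-Phe-AFC viability readout (25 uM final).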
HT1080-NT tox: kills 2HG-producing HT-1080-NT fibrosarcoma cells. HT-1080-NT fibrosarcoma viability, CellTiter-Glo ATP luminescence, 48 h. Potency, µM (highest dose often 46.1 µM), for the others: top-dose activity, negative = less viability, usual class: cytotoxic. 360,000 compounds, 1.6% hits;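 also: NT is the 2HG producing partner of a matched IDH1 knockdown line; 0% = DMSO-treated cells and -100% = media-only wells without cells; nearly all actives have a fitted effect of over 55% in size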
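HT-1080-NT fibrosarcoma cells (2HG-overproducing), 750 cells/well in RPMI with 5% FBS, dosed after 2 h and incubated 48 h at 37C. CellTiter-Glo luminescence normalized to DMSO and no-cell wells; concentration-response curves fitted and classed.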
TGFb SMAD3 inh: TGF-b pathway inhibition; HepG2 CAGA-GFP TGF-b/SMAD3 reporter, GFP fluorescence, 18 h; TGF-beta stimulated, 500 pg/mL final; Potency, µM (doses to about 46.1 µM), without a hit: top-dose activity, negative = inhibition, actives largely listed as inhibitors; 410,000 compounds, 1.2% hits; AID 588855; also: % is scaled to controls: 0 for no effect and ±100 for the full control effect; nearly all actives have a fitted effect of over 65% in size
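TGF-beta reporter screen: HEPG2 CAGA-GFP, 1% FBS, 500 pg/mL TGF-beta final, 18 h; per-cell GFP summed per well; curves fitted and categorized by class.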
* marks the source's active call; other numbers are inactive results; ! = a repeat was not active. Calls follow the shape of the dose curve; as a rule, active = well fitted curve in the direction sought with a large enough effect; inconclusive = small, poorly fitted or top-dose-only effect, or another doubt; inactive = no such curve, though single readings can be large; an effect the other way counts as inactive or inconclusive. Potency is read from the fitted curve at half-maximal effect.

`CN(C(=O)c1ccccc1Cl)C1CCCCC1` gave HepG2 viability 0.3%, ATXN viability inactive, HT1080 IDH1KD tx -2.5%, ATXN2 expr inh 9.4%, HT1080-NT tox 17.1% and TGFb SMAD3 inh 16.7%.
For C[C@@H](c1ncncc1F)C(O)(Cn1cncn1)c1ccc(F)cc1F (stereo not given in full) the results were ATXN viability inactive and ATXN2 expr inh 14.3%.
C[C@@H]1C[C@H]2[C@@H]3CCC4=CC(=O)C=C[C@]4(C)[C@@]3(F)C(O)C[C@]2(C)[C@@]1(O)C(=O)CO (stereo not given in full) was read as HepG2 viability 5.4% and TGFb SMAD3 inh 5.6%.
CC(=O)OCC(NC(=O)C(C)NC(=O)OC(C)(C)C)C1OC(n2ccc(=O)[nH]c2=O)C(OC(C)=O)C1OC(C)=O (stereo not given) was read as HepG2 viability -7.5% and TGFb SMAD3 inh -15.7%.
COCC(C)n1c(-c2ccc3c(c2)NC(=O)CO3)csc1=Nc1ccc(OC(F)F)cc1 (stereo not given) was read as HepG2 viability 12.6µM*!, ATXN viability inactive, HT1080 IDH1KD tx inconclusive, ATXN2 expr inh -38.6%, HT1080-NT tox 20.6µM*! and TGFb SMAD3 inh inconclusive.
For Cc1ccc2c(c1)c1c3n2CCN=C3CCC1 the results were HepG2 viability -22.6%, ATXN viability inactive, HT1080 IDH1KD tx -3.9%, ATXN2 expr inh -17.0%, HT1080-NT tox -1.5% and TGFb SMAD3 inh 0.0%.
`CC1=C(CC/C(C)=N/NC(N)=S)C(C)(C)CCC1` gave HepG2 viability -21.0%, ATXN viability inconclusive, HT1080 IDH1KD tx 8.91µM*, ATXN2 expr inh inconclusive, HT1080-NT tox 6.31µM* and TGFb SMAD3 inh -17.4%.
`COc1ccccc1/C=C/C=N/NC(=O)CCn1cnc2ccccc21` gave HepG2 viability -6.6%, ATXN viability inactive, HT1080 IDH1KD tx 14.6µM*, ATXN2 expr inh -21.0%, HT1080-NT tox 10.3µM* and TGFb SMAD3 inh -0.9%.
`Cc1[nH]c(C)c(C(=O)/C=C/c2ccc([N+](=O)[O-])cc2)c1C` gave HepG2 viability -41.6%, ATXN viability inconclusive, HT1080 IDH1KD tx 11.6µM*, HT1080-NT tox inconclusive and TGFb SMAD3 inh inconclusive.
`COc1ccc(C2=NN(C(=O)c3cccs3)C(c3ccccc3O)C2)cc1` (stereo not given) gave HepG2 viability -97.6%, ATXN viability inconclusive, HT1080 IDH1KD tx -26.9%, HT1080-NT tox -28.7% and TGFb SMAD3 inh 12.6µM*.
C/C(=N\NC(=O)c1ccc(Cl)c(Cl)c1)c1ccccn1 was read as HepG2 viability -5.2%, ATXN viability inconclusive, HT1080 IDH1KD tx 1.84µM*, ATXN2 expr inh inconclusive, HT1080-NT tox inconclusive and TGFb SMAD3 inh inconclusive.
Screening COc1ccc(CN2CCC(CO)(CCOc3ccccc3)CC2)c(OC)c1C returned HepG2 viability 3.9%, ATXN viability inactive, HT1080 IDH1KD tx inconclusive, ATXN2 expr inh -28.6%, HT1080-NT tox inconclusive and TGFb SMAD3 inh -3.6%.
Screening O=C(C[n+]1cccc2cc(Cl)ccc21)c1ccc2ccccc2c1 returned HepG2 viability -85.5% and TGFb SMAD3 inh 1.6%.
For CN(c1ncccc1CNc1nc(Nc2ccc3c(c2)CC(=O)N3)ncc1C(F)(F)F)S(C)(=O)=O the results were ATXN2 expr inh 4.32µM*.
COCc1nnc(NC(=O)C2CC(=O)N(c3ccc(C)c(Cl)c3)C2)s1 (stereo not given) was read as HepG2 viability -0.6%, ATXN viability inactive, HT1080 IDH1KD tx -6.9%, ATXN2 expr inh -6.6%, HT1080-NT tox -13.5% and TGFb SMAD3 inh -1.4%.
